105 compounds from PubChem BioAssay AID686979 (National Center for Advancing Translational Sciences (NCATS), 2013) can be followed below.

The whole screen tested about 420,000 compounds, of which about 50,000 (12%) were called active. Entries that show only a call come without a potency. Another 26% or so got no clear call; they are omitted. The call rests on the fitted dose curve; in most records, active means well fitted inhibition curve with a large enough effect; inconclusive means small, poorly fitted or top-dose-only effect; inactive means flat fitted curve, though single readings scatter. This excerpt belongs to a sample that is enriched for actives.
Potency means the concentration at half of the fitted maximal effect.

This experiment in a line: qHTS for Inhibitors of human tyrosyl-DNA phosphodiesterase 1 (TDP1): qHTS in cells in presence of CPT. Further: nearly all actives have a fitted effect of over 55% in size. To be noted: chicken DT40 Tdp1-/-;hTDP1 cells + 20 nM CPT, ATP luminescence, 48 h; series mostly up to 46.2 µM. In short, it runs like this:
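Chicken DT40 Tdp1-/- cells complemented with human TDP1, 400 cells/well, exposed to compounds plus 20 nM camptothecin for at least 48 h at 37 C; viability read as ATP content by CellTiter-Glo luminescence.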
As to `C=CCN1C(=O)c2ccc(C(=O)N3CCC(C(=O)OCC)CC3)cc2C1=O`, the Potency entry was “inactive”.

As for `COc1ccc(-c2nc(CS(=O)CC(=O)NCc3cccnc3)c(C)o2)cc1OC` (stereo not given), the Potency entry is “inactive”. The same measure, in the same setting: the same measure for `CCCC(O)(c1ccccc1)C(c1ccccc1)c1ccccn1` (stereo not given): “inactive”; for `CCCc1ccc(C(O)c2ncc(-c3cccc(OC)c3)[nH]2)cc1` (stereo not given): 16.4 µM (active); for `O=S(=O)(Nc1ccc2[nH]ncc2c1)c1ccccc1Cl`: “inactive”.

For `COc1cccc(NC(=O)NCc2ccc(F)cc2)c1`, the Potency entry was “inactive”.

`COc1ccc(CNC(=O)C(=O)N2CCC3(CC2)OCCN3S(=O)(=O)c2ccc(C)cc2)cc1`: the Potency entry is “inactive”.

For `CCOC(=O)CN1C(=O)C(O)(CC(=O)c2ccccn2)c2ccccc21` (stereo not given), the Potency was 5.8 µM (active). On to `CC(C)(C)OC(=O)N1CCN(C(=O)c2[nH]c(C(F)(F)F)nc2-c2ccccc2)CC1`, for which the Potency result is “inactive”. Same read-out and setting: the same measure for `COc1cccc(CNc2nc(NCc3cccs3)nc3ccsc23)c1`: 23.1 µM (active); for `CC(Sc1nc2cc(Cl)ccc2s1)C(=O)Nc1ccc2c(c1)OCO2` (stereo not given): “inactive”. `COCc1c(C(=O)N/N=C(\C)c2ccncc2)nnn1-c1nonc1N`: the Potency entry is “inactive”. The same measure, in the same setting: the same measure for `O=Cc1c(N2CCN(c3cccc(Cl)c3)CC2)nc2ccccn2c1=O`: “inactive”. Still for that read-out and setting: the same measure for `CCCNC(=O)CCC(=O)N1Cc2ccccc2Oc2ncccc21`: “inactive”; for `O=C(NCC1CCCO1)c1cc2c([nH]c3ccccc32)c(-c2ccc(F)cc2)n1` (stereo not given): 2.06 µM (active); for `Cc1cccc([C@@H]2[C@@H]3C(=O)N(C)C(=O)[C@@H]3[C@@H]3C(=O)Nc4ccccc4C(=O)N23)c1`: “inactive”. As for `COc1ccc(-c2csc(-c3cccs3)n2)cc1OC`, the Potency result was “inactive”. On to `O=S(O)CNc1ccc(S(=O)(=O)c2ccc(NCS(=O)O)cc2)cc1`, for which the Potency entry is “inactive”. With `CC(=O)Nc1ccc(-c2csc(NC=C3C(=O)OC(C)(C)OC3=O)n2)cc1`, the Potency entry is “inactive”. Same read-out and setting: the same measure for `Cc1ccc(S(=O)(=O)Nc2ccc3c(c2)C(=O)N([C@H](C)CO)C[C@@H](C)[C@@H](CN(C)C(=O)Nc2cccc4ccccc24)O3)cc1`: 20.6 µM (active); for `Fc1ccc2[nH]c3c(N4CCSCC4)ncnc3c2c1`: 11.6 µM (active). `CC(=O)N1CCC(N(C(=O)Nc2ccc(Cl)cc2)C(C)C)CC1`: the Potency entry was “inactive”. The same measure, in the same setting: with `O=C(O)CCc1cccnc1` the entry was “inactive”; with `CCOC(=O)C(C)n1cnc2scc(-c3ccc(C)c(C)c3)c2c1=O` (stereo not given), “inactive”; with `CCCCSCCCNC(=O)C1CCC(CNS(=O)(=O)c2ccc(NC(C)=O)cc2)CC1` (stereo not given), “inactive”.

Consider `N=C1c2ccccc2-c2ccccc21`, for which the Potency result was “inactive”. For the compound `CCOC(=O)c1c(C)n(C)c2ccc(OC)c(NC(=O)CN3CCC4(CC3)OCCO4)c12`, the Potency entry was “inactive”. `O=C(NCc1ccc(Cl)c(Cl)c1)c1cccnc1`: the Potency entry is “inactive”. In the case of `Cc1ccc(SCC(=O)Nc2ccc3c(c2)OCCO3)cc1`, the Potency result is “inactive”. For the compound `CCOC(=O)C(C)Oc1cccc2c(=O)n(CC(=O)N3CCc4ccccc43)ccc12` (stereo not given), the Potency result was “inactive”. On to `CN(CCC1CCOCC1)C(=O)CC1C(=O)NCCN1Cc1cccc(F)c1` (stereo not given), for which the Potency result was “inactive”. The same measure, in the same setting: with `CCOC(=O)c1c(C)oc2nc(C)nc(N3CCN(c4ccc(OC)cc4)CC3)c12` the figure was 7.31 µM (active); with `S=c1[nH]nc(-c2ccncc2)n1/N=C/c1ccccc1Cl`, “inactive”; with `Cc1ccc(COc2ccc(/C=N/NC(=O)CN3CCCCC3)cc2)cc1`, “inactive”.

On to `O=c1c2c(-c3ccccc3)ccnc2[nH]n1-c1ccccc1`, for which the Potency result was “inactive”. Turning to `COc1ccc(CCC(C)N2CCc3ccccc3C2)cc1` (stereo not given), the Potency entry was “inactive”. For the compound `O=C(Nc1ccc([N+](=O)[O-])cc1)c1cnn2c1NC(=C1CC1)C=C2C(F)F`, the Potency result was “inactive”. For the compound `CN(CC(=O)Nc1ccc(Cl)cc1)C(=O)c1ccc(COc2ccccc2)cc1`, the Potency result was “inactive”. Same read-out and setting: the same measure for `COc1ccc(CCNc2cc(N3CCN(C(=O)c4ccccc4OC)CC3)ccc2[N+](=O)[O-])cc1OC`: 5.8 µM (active); for `COc1ccc(CCNC(=O)CN2C(=O)CCSc3ccccc32)c(OC)c1`: “inactive”; for `CCCNC(=O)C1(C)CCN(C(=O)c2cc(F)ccc2C)C1` (stereo not given): “inactive”. `Cc1nc([N+](=O)[O-])cn1CC(=O)Nc1ccc2c(c1)OCO2`: the Potency result was “inactive”. For the compound `Cn1nnnc1SCC(=O)NNC(=O)c1ccc(Br)cc1`, the Potency entry is “inactive”. Same read-out and setting: with `O=S(=O)(c1ccc2nc(NCc3ccccc3Cl)ccc2c1)N1CCCCC1` the figure was 10.3 µM (active). Consider `COc1ccccc1NC(=O)CSc1nnc(CNC(=O)c2ccccc2F)o1`, for which the Potency result is “inactive”. For the compound `CN(C1CCS(=O)(=O)C1)S(=O)(=O)c1ccc2ccccc2c1` (stereo not given), the Potency result was “inactive”. Regarding `CCN(CC)c1ccc(NC(=O)c2ccc(=O)[nH]c2)cc1S(=O)(=O)Nc1ccc(OC)cc1`, the Potency was 29.1 µM (active).

As to `S=C(Nc1ccc(Br)cc1Cl)NC1CCN(Cc2ccccc2)CC1`, the Potency was 18.4 µM (active). Regarding `CCCc1ccc(C(=O)COC(=O)CN2C(=O)NC3(CCCCC3C)C2=O)cc1` (stereo not given), the Potency result was “inactive”. As for `Cn1c(=O)[nH]c(=O)c2c1nc(CN(Cc1ccccc1)Cc1ccccc1)n2CCN1CCOCC1`, the Potency entry was “inactive”. As to `CC(C)[C@H](NC(=O)N1CCn2c1nc1ccccc12)C(=O)NC1CC1`, the Potency entry is “inactive”. As to `O=S(=O)(NCCc1csc(-c2ccccc2)n1)c1cccnc1`, the Potency result was “inactive”.

Consider `COc1ccccc1-c1noc(CSc2nc(C)cc(=O)[nH]2)n1`, for which the Potency entry was “inactive”. As for `CCCCOc1ccc(C(=O)NCc2ccncc2)cc1`, the Potency result was “inactive”. On the same count and under the same terms, with `CCOC(=O)Nc1ccccc1N1C(=O)c2ccccc2C1=O` the entry was “inactive”.

As to `Cc1ccc(C)c(NC(=O)CSc2nc3c(oc4ccccc43)c(=O)n2-c2ccccc2)c1`, the Potency is 14.6 µM (active). Consider `O=c1c2ccccc2nc2n1C(CSCc1ccccc1)CS2` (stereo not given), for which the Potency was 8.2 µM (active). Regarding `O=C(Nc1ccc2c(c1)OCCO2)C1CCCC1`, the Potency entry was “inactive”. Same read-out and setting: with `COc1ccc(C(=O)NCc2ccccc2C)cc1S(=O)(=O)NC1CCCC1` the entry was “inactive”; with `O=C(N/N=C/c1c[nH]c2ccccc12)c1cc2ccccc2o1`, 14.6 µM (active); with `Cc1cc(NC(=O)CSCc2nc(-c3cccc(Cl)c3)oc2C)no1`, “inactive”.

Turning to `[2H]C(CCOS(N)(=O)=O)c1ccccc1` (stereo not given), the Potency result was “inactive”. As to `COc1cccc(CNC(=O)C2CCN(S(=O)(=O)c3ccc4c(ccn4C)c3)CC2)c1`, the Potency result is “inactive”. On the same count and under the same terms, with `CCCCCCCCCCOC(=O)C[N+](C)(C)CC1CCCCC1O` (stereo not given) the entry was “inactive”. In the case of `O=C(CSc1n[nH]c(-c2cccs2)n1)N1CCCCC1`, the Potency entry is “inactive”.

On to `COc1cc(NC(=O)c2[nH]cnc2C(N)=O)cc(C(=O)Nc2cccc(C(F)(F)F)c2)c1`, for which the Potency was 20.6 µM (active). For the compound `Cc1ccc(-c2nc3c(C)cc(Br)cn3c2Cc2ccccc2)cc1`, the Potency result is “inactive”. The same measure, in the same setting: the same measure for `O=C(CC1CCCCC1)NCc1ccco1`: “inactive”; for `COc1ccc(CC(=O)NCc2nnc(SCC(=O)Nc3ncc(C)s3)n2C)cc1`: 16.4 µM (active); for `COc1ccc2[nH]c3c(c2c1)CCN1C(=O)C(CC(=O)NCc2cccc(C(F)(F)F)c2)C[C@H](C(=O)N2CCOCC2)[C@@]31C` (stereo not given in full): “inactive”. Turning to `CCCc1ccc(-c2c(C)sc(NC(=O)c3ccnn3C)c2C#N)cc1`, the Potency was 23.1 µM (active).

For `CCOc1ccc(-n2c(SCC(=O)Nc3cc(C(=O)O)ccc3Cl)nc3ccccc3c2=O)cc1`, the Potency result was “inactive”. As for `Cc1ccc(NC(=O)CCNC(=O)c2ccc([N+](=O)[O-])cc2)cc1S(=O)(=O)N1CCOCC1`, the Potency entry was “inactive”.

With `COc1ccc(NC(=O)CCn2ccnc2)c(OC)c1`, the Potency result is “inactive”.

For `CC1CCN(C(NC(=O)c2ccco2)C(=O)c2ccccc2)CC1` (stereo not given), the Potency entry is “inactive”. Still for that read-out and setting: the same measure for `CCOC(=O)N1CCC(NC(=O)Cn2cc3c(n2)CCCCC3)CC1`: “inactive”; for `CC(OC(=O)c1cccnc1Cl)C(=O)NC1CCCCC1` (stereo not given): “inactive”. For `O=C(N/N=C/c1cccc(O)c1)c1cc2c(ccc3ccccc32)o1`, the Potency entry was “inactive”. Consider `COc1ccc(C(=O)N(C)CC(O)c2ccccc2)cc1OC1CCN(C(C)=O)CC1` (stereo not given), for which the Potency result is “inactive”. In the case of `CCCCNC(=O)CSc1nnc(-c2ccco2)n1C`, the Potency result was “inactive”. Consider `CC1Oc2ccccc2N(Cc2cccnc2)C1=O` (stereo not given), for which the Potency entry is “inactive”. For `CC(=O)c1c(C)[nH]c(C(=O)COc2ccc3c(C)cc(=O)oc3c2)c1C`, the Potency is 16.4 µM (active). For the compound `COc1ccc(/C=C/C(=O)Nc2cccnc2)cc1OC`, the Potency result was “inactive”. Regarding `COc1ccc(C(=O)NCC(c2ccc(N(C)C)cc2)N2CCc3ccccc32)c(OC)c1` (stereo not given), the Potency was 18.4 µM (active). `COc1ccc(Cl)cc1NS(=O)(=O)c1cccc(C(=O)NCC2CCCO2)c1` (stereo not given): the Potency entry was “inactive”. Consider `CCOC(CNC(=O)C1CCN(S(=O)(=O)c2ccc3nc4c(c(C(=O)O)c3c2)CC(C)CC4)CC1)OCC` (stereo not given), for which the Potency entry was “inactive”. As to `COc1ccc2c(c1)O/C(=C\c1ccccc1O)C2=O`, the Potency result is “inactive”. As for `Cn1cccc1C(=O)N1CCc2ccccc2C1`, the Potency result was “inactive”. With `CSc1ncccc1C(=O)NCc1ccccc1Cl`, the Potency result was “inactive”. In the case of `COc1ccc(NC(=O)Cn2ncn3c(cc4ccccc43)c2=O)c(OC)c1OC`, the Potency entry is “inactive”.

As for `Cc1cc(OCC(=O)NCC(O)c2ccccc2)c2c(C)c(C)c(=O)oc2c1` (stereo not given), the Potency entry was “inactive”. In the case of `CN(C)c1ccc(CN2CCOc3ccc(CN4CCC(O)(c5cccnc5)CC4)cc3C2)cc1`, the activity change, negative = growth inhibition is -11.9% [at 9.04 µM] (inactive). As to `O=C(CN1CCCCCC1)Nc1ccc(S(=O)(=O)N2CCCCC2)cc1`, the Potency result is “inactive”.

For the compound `c1ccc(CCc2ccccn2)cc1`, the Potency result is “inactive”. For the compound `COc1ccc(OC)c(S(=O)(=O)n2c([N+](=O)[O-])cnc2C)c1`, the Potency result was “inactive”.

For `O=C(CN1CCN(Cc2ccccc2)CC1)NC(c1ccccc1)c1ccccc1`, the Potency was 14.6 µM (active). As to `C=CCn1c(CCNC(=O)c2cccs2)n[nH]c1=S`, the Potency result was “inactive”. `COc1cccc(CNC(=O)CCN2C(=S)NC(C)(C)CC2C)c1` (stereo not given): the Potency entry was “inactive”.

`CCOc1ccccc1N(CC)C(=O)c1cc2ccc3cccnc3c2[nH]1`: the Potency is 5.8 µM (active).

Take `Cc1ccc(N/C(N)=N/c2nc(C(F)(F)F)cc(C(F)(F)F)n2)cc1`: the Potency result is “inactive”. Regarding `O=C(COC(=O)c1c2c(nc3ccccc13)CCCC2)c1ccc(Br)s1`, the Potency was 8.2 µM (active). For `COc1ccc(/C=N/N=C2/C(=O)Nc3ccccc32)cc1O`, the Potency result is “inactive”.

For `O=C(O)C1CCC(CNS(=O)(=O)c2ccc(Br)cc2)CC1` (stereo not given), the Potency entry is “inactive”.

In the case of `COC(=O)C1=C(N)Oc2c(oc(CO)cc2=O)C1c1c(F)cccc1Cl` (stereo not given), the Potency entry was “inactive”. On to `CCCc1cc(C(=O)Nc2ccc(Cl)cn2)cs1`, for which the Potency result is “inactive”.
